Experimental findings from ChEMBL document CHEMBL3988442, “University of Dundee, Small-Polar-MMV Screening Library” (2021) are described below.

Among all 48,000 compounds or so, about 13,000 (27%) showed an effect of 50% or more. Some of the results follow.

The experiment relates to Wolbachia pipientis. The experiment can be described thus: Anti-Wolbachia Cell-Based Screen. In kind it is functional. The arrangement: scale not given: in the data most compounds retested in dose-response had high values. Particulars: 5 µM.
`CS(=O)(=O)CCc1ncnn1-c1ccc(F)c(Cl)c1`: the “Percent Effect” value came to -1.677%.
With `CCc1nnc(CNc2ccc(CC(=O)N3CCSCC3)cc2)o1`, the “Percent Effect” value came out at 7.337%.
Consider `COc1ccc(-c2noc(CNC(C)Cn3cccn3)n2)c(OC)c1` (centres undefined), for which the “Percent Effect” value is given as -1.941%.
Turning to `O=C(Cc1ccsc1)N1C[C@@H]2COC[C@]2(COc2cccnc2)C1`, the “Percent Effect” value was determined as 95.21%.
As for `CCN(Cc1ccncc1)Cc1cn(-c2ccccc2)nn1`, the “Percent Effect” value is reported as -1.691%.
Regarding `Cn1cc(CN2CCOC(c3cccc(-c4cccc(F)c4)n3)C2)cn1` (centres undefined), the “Percent Effect” value is 143.3%.
For the compound `O=C(O)C(F)(F)F.O=S(=O)(NC[C@]12COC[C@H]1CN(CCc1ccccc1)C2)C1CC1`, the “Percent Effect” value is given as -3.746%.
In the case of `CSCC(=O)N1C[C@H]2CC[C@@H]1CN(C1Cc3ccccc3C1)C2`, the “Percent Effect” value stood at 0.6506%.
Regarding `CNC(=O)c1cccnc1NCCOc1ccccc1`, the “Percent Effect” value was 11.05%.
For `COc1cccc(CNC(=O)CCC2=Nc3ccccc3S(=O)(=O)N2)c1`, the “Percent Effect” value is 114.6%.
For `CNC(=O)C1CCCCN1C(=O)c1csc(-c2ccccc2)n1` (centres undefined), the “Percent Effect” value is listed as -0.9781%.
Take `COc1cc(CN(C)C(=O)Nc2cc(C)on2)ccc1SC`: the “Percent Effect” value is listed as -6.064%.
As for `Cc1cnn(CCC(=O)NC2CCc3nc(C)cn3C2)c1` (centres undefined), the “Percent Effect” value is reported as 105.9%.
The figure for `CCOC[C@@]12CCC[C@@H]1CN(C(=O)c1ccc(OC)cc1)C2` is 116.5%; for `COc1cc(C)sc1C(=O)NCCC(=O)N(C)Cc1ccccc1` it is -13.22%.
Turning to `O=c1[nH]nc(-c2cccs2)c2sc(N3CCOCC3)nc12`, the “Percent Effect” value is -14.46%.
With `CCOC(=O)CC(C)NC(=O)c1cn(Cc2ccccc2F)nn1` (centres undefined), the “Percent Effect” value is -6.246%.
Turning to `O=C(NCc1csc(Cc2ccccc2)n1)C1NCCc2[nH]cnc21` (centres undefined), the “Percent Effect” value was -10.41%.
For `CC(C)CCN1CCN(C(=O)c2cccnc2-n2cncn2)CC1` the value was 7.327%; for `CN1C(=O)[C@H]2CC[C@@H]1CN(Cc1cccc(OCc3ccccn3)c1)C2`, -0.7428%; for `CO[C@H]1CCN(c2ccc(C)nn2)[C@H]1Cc1cnn(C)c1`, -0.6949%.
With `O=C(O)C(F)(F)F.O=C(O)C(F)(F)F.O=C(O)C(F)(F)F.O=C(O)c1cc2c(nc1-c1ccncc1)CCN(C1CCOC1)CC2` (centres undefined), the “Percent Effect” value is recorded as -8.005%.
As for `CCc1ccc(C(=O)N2CCCN(Cc3csc(CC)n3)CC2)o1`, the “Percent Effect” value is -14.26%.
For `CC(C(=O)N1CCCN(c2ncccc2C#N)CC1)n1cncn1` (centres undefined) the value was 99.83%.
In the case of `CCOc1ccccc1NC(C)C(=O)N(C)Cc1cccc(F)c1` (centres undefined), the “Percent Effect” value was 13.58%.
Turning to `Cc1cc(NC(=O)CN2CCn3c(C)nnc3C2)no1`, the “Percent Effect” value is given as 3.854%.
The figure for `Cc1ccc(N2CCN(C(=O)COc3ccccc3)CC2)nn1` is -10.88%; for `CC1c2ncc(COc3cccnc3)n2CCN1C(=O)Cc1ccco1.O=C(O)C(F)(F)F` (centres undefined) it is 6.97%.
As for `N#CC1(NC(=O)Cn2nnc(-c3cc4ccccc4o3)n2)CCCC1`, the “Percent Effect” value was 6.129%.
`N#Cc1ccc(SCCC(=O)O)cc1`: the “Percent Effect” value was -2.439%.
As to `CC(=O)N1C[C@H](c2cc(O)nc(C)n2)[C@@H](c2ccccc2F)C1`, the “Percent Effect” value came to 117%.
Turning to `COc1cccc(CN2C[C@@H](F)[C@@H](OCc3nc4cnccc4[nH]3)C2)c1`, the “Percent Effect” value is -9.076%.
With `O=C(NC1CCCc2nc(N3CCOCC3)ncc21)C1CCCCC1` (centres undefined), the “Percent Effect” value was found to be 91.3%.
Turning to `CCNC(=O)NC(=O)CN1CCOC(c2ccccc2Cl)C1` (centres undefined), the “Percent Effect” value is on record as 0.5373%.
